GBA enhancer: enhancers of human beta-glucosidase activity in Gaucher fibroblasts; P04062; L444P Gaucher fibroblasts, 4-MU-glucoside fluorescence, 3 days; activation, % at 10 µM; 30,000 tested, 0.44% active; in the data active = activation above about 65%;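 also: 0% = vehicle wells and 100% = positive control wells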
Target sequence (P04062 whole entry L483P): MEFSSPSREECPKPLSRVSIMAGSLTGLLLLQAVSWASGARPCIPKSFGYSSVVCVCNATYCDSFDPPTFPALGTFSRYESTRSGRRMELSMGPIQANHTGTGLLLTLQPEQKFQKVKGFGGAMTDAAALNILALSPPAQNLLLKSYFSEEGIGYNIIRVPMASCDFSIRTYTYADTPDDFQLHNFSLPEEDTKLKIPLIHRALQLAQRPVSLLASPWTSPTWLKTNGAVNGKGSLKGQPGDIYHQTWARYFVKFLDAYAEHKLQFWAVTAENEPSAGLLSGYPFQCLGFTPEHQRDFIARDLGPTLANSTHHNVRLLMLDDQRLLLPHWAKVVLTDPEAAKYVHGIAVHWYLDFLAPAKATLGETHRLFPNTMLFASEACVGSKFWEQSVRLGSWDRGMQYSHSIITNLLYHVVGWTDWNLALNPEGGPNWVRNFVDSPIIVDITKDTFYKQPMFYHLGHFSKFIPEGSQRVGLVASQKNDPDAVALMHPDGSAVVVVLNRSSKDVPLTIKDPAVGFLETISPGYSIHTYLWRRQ
Numbers without * were called inactive. Shown is part of a subset that was picked to be rich in hits.

SMILES	GBA enhancer
O=C(NC1CCCC1)C1CCN(S(=O)(=O)c2cccc3cccnc23)CC1	4.1
Cc1ccccc1CS(=O)(=O)Cc1ccc(C(=O)NCc2ccco2)o1	170.7*
Cc1cccc(OC(C)C(=O)N(Cc2cccs2)C2CCS(=O)(=O)C2)c1C (configuration not stated)	5.6
COc1cccc(S(=O)(=O)NCc2ccc(C(=O)NCC3CCCO3)cc2)c1 (configuration not stated)	2.4
Cc1ccc(NC(=O)NC(=O)CN2C(=O)NC3(CCc4ccccc43)C2=O)c(C)c1 (configuration not stated)	0.0
O=C(COC(=O)Cn1cnc2ccccc21)NCCC1=CCCCC1	-13.7
Cc1ccccc1CS(=O)(=O)Cc1ccc(C(=O)NCCCN2CCOCC2)o1	23.1
Cc1cc(Nc2nc3c(c(=O)n(C)c(=O)n3C)n2C)n(-c2ccccc2)n1	-6.6
COc1ccc(CCNC(=O)C2CCN(S(=O)(=O)N3CC(C)CC(C)C3)CC2)cc1OC (configuration not stated)	-30.5
CC1CC(C)CN(CCCNC(=O)c2ccc3c(c2)NC(=O)C(N2CCCCC2)S3)C1 (configuration not stated)	-9.2
O=C1Nc2ccccc2C(O)(C(=O)NCc2ccco2)N1c1ccc(Cl)cc1 (configuration not stated)	-29.8
CCn1c(SCC(=O)N2CCN(c3ccccc3)CC2)nnc1-c1cc2cc(Cl)ccc2o1	90.2*
CCC(Sc1nc(C)cc(=O)[nH]1)C(=O)Nc1nc2c(s1)CCCC2 (configuration not stated)	81.5*
Cc1cccc2sc(NC(=O)CN(C)S(=O)(=O)c3cccs3)nc12	76.5*
CN(C)CC(C)(C)NS(=O)(=O)c1ccc(Cl)cc1	-28.3
CC1=C(C(=O)Nc2ccccc2)C(c2ccncc2)n2nnnc2N1 (configuration not stated)	-5.8
CCOc1ccccc1-n1c(SCC(=O)N(CC)CC)nnc1-c1ccccn1	-0.1
O=C(CN(CCc1ccccc1)C(=O)CNS(=O)(=O)c1ccccc1)NCC1CCCO1 (configuration not stated)	-6.9
O=C(NCCCN1CCCC1=O)c1ccc2c(=O)n(Cc3ccco3)c(=S)[nH]c2c1	115.3*
COc1oc(-c2ccccc2)nc1C(F)(F)F	11.5
COC(=O)Nc1nc2c(C)cccc2s1	-8.8
COc1ccc(C2C(C(=O)c3sc(C)nc3C)=C(O)C(=O)N2CCCn2ccnc2)cc1 (configuration not stated)	-0.4
CCC(Sc1nc(C)cc(=O)[nH]1)C(=O)Nc1nnc(C)s1 (configuration not stated)	-20.8
Cc1c(-c2ccccc2)sc(N)c1C(=O)N1CCOCC1	-6.5
CCC(CC)C(=O)Nc1cc(C)cc(C)c1	-9.3
SMILES	GBA enhancer
Cc1cc(C)nc(-n2nc(C)cc2Nc2ccccc2)n1	1.0
COC(=O)C1=C(NC(=O)c2ccc(C)c(C)c2)CCS1	13.7
Cc1cc(C)nc(N2CCCC(C(=O)NC(C)CCc3ccco3)C2)n1 (configuration not stated)	3.1
CC(C)n1nnnc1SCC(=O)Nc1ccccc1N1CCOCC1	-13.6
CN1CCCCCC1=NC1=C(C#N)CCCC1	2.5
CCN1CCN(C(c2ccc(OC)c(OC)c2)c2nnnn2C(C)(C)C)CC1 (configuration not stated)	140.4*
CCn1c(N)c(C(=O)NC)sc1=S	-11.2
CCOC(=O)c1c(NC(=O)CC)sc(C(C)=O)c1C	-29.3
O=C1[C@H]2[C@@H](C(=O)N1c1cc(Cl)cc(Cl)c1)[C@]1(C(=O)Nc3ccccc31)N1CCC[C@@H]21	-6.2
COc1cc2c(cc1OC)C(C(=O)NCC1COc3ccccc3O1)C(c1cccnc1)N(C)C2=O (configuration not stated)	-43.4
CCOc1ccccc1-n1c(SCC(=O)N2CCOCC2)nnc1-c1ccccn1	-3.7
O=C(CCn1nc(-c2ccccc2)c2ccccc2c1=O)NCC1CCCO1 (configuration not stated)	8.0
Cn1c(Cc2ccccc2)nnc1SCC(=O)NC1CCCCC1	-2.1
COc1cccc(C2C3=C(CCCC3=O)Nc3nc4ccccc4n32)c1OC (configuration not stated)	-0.7
CC1=C(C(=O)Nc2cccnc2)C(c2ccccn2)n2nnnc2N1 (configuration not stated)	27.4
CC(=O)N1CCc2cc(Br)cc(S(=O)(=O)NCCCN3CCCC(C)C3)c21 (configuration not stated)	2.9
O=C(OCc1nc2ccc(Cl)cc2n1CCO)c1ccc2c(c1)OCO2	-15.7
CCOc1ccccc1-n1c(SCC(N)=O)nnc1-c1ccc(O)cc1	115.7*
CC(=O)N(C)c1ccc(NC(=O)c2cnn(C)c2)cc1	60.3
COC(=O)c1ccc2c(=O)n(CCCN3CCCC3=O)c(=S)[nH]c2c1	-7.4
Cc1ccccc1OCC(=O)N(Cc1cccs1)C1CCS(=O)(=O)C1 (configuration not stated)	146.7*
COc1ccc(NS(=O)(=O)c2cccc3cccnc23)cc1	-18.6
CSc1nc(C)cc(OCNC(=O)c2cccs2)n1	1.3
Cc1cc(=O)[nH]c(SCC(=O)Nc2nc3c(s2)CCCC3)n1	-36.1
Cc1ccc(CN2C(=O)CCC2C(=O)NC(C)C)cc1 (configuration not stated)	11.8
SMILES	GBA enhancer
Cc1cc(C)nc(-n2nc(C)cc2NC(=O)c2cc(=O)c3ccccc3o2)n1	10.7
CC(CS(=O)(=O)c1cccc2cccnc12)N1CCCCC1 (configuration not stated)	107.8*
Cc1cc(C)nc(-n2nc(C)cc2NC(=O)c2cc3ccccc3oc2=O)n1	114.0*
CC1=C(C(=O)Nc2cccnc2)C(c2ccncc2)n2nnnc2N1 (configuration not stated)	69.9*
COc1ccc(NC(=O)CN(C)S(=O)(=O)c2cccs2)cc1	-15.2
COc1ccccc1C(=O)N(Cc1cccs1)C1CCS(=O)(=O)C1 (configuration not stated)	-21.2
O=C(CSc1nnc(-c2ccc(Cl)cc2)o1)N1CCN(c2ccccc2)CC1	-1.5
COc1ccc(S(=O)(=O)NCC(=O)N(CC(=O)NCC2CCCO2)c2ccccc2C)cc1 (configuration not stated)	71.6*
N#Cc1ccccc1NC(=O)c1ccc(-c2ccccc2Cl)o1	-8.0
Cc1ccccc1CS(=O)(=O)Cc1ccc(C(=O)NCCCN2CCCC2=O)o1	13.4
CC(=O)N1CCc2cc(Br)cc(S(=O)(=O)NCCN3CCCCC3C)c21 (configuration not stated)	78.4*
COc1ccccc1C(c1nnnn1C(C)(C)C)N1CCN(Cc2ccncc2)CC1 (configuration not stated)	-0.3
Cc1cc(C)n(-c2ccc(C(=O)OCC(=O)c3ccc(Br)s3)cc2)n1	7.6
CCOC(=O)c1c(/N=C/N(C)C)sc(C(=O)OC)c1C	-35.8
Cn1c(Cc2ccccc2)nnc1SCC(=O)Nc1ccccc1N1CCOCC1	96.1*
Cc1ccccc1C(=O)/C=C1\NC(=O)CS1	-6.7
CC(=O)N1CCc2cc(Br)cc(S(=O)(=O)NCCCN3CCC(C)CC3)c21	4.4
Cc1cnc(C(=O)NCCc2ccc(S(=O)(=O)NC(=O)NC3CCCCC3)cc2)cn1	-15.9
CC1=C(C(=O)Nc2ccccc2C)C(c2ccc(C)o2)N2C(=O)CSC2=N1 (configuration not stated)	-13.4
COc1cccc2cc(C(=O)C3=C(O)C(=O)N(CCCN4CCOCC4)C3c3ccncc3)oc12 (configuration not stated)	-8.2
COc1cc(NC(=O)c2ccc3c(=O)n(Cc4ccco4)c(=S)[nH]c3c2)cc(OC)c1OC	17.5
O=C1Nc2ccccc2C(O)(C(=O)NC2CC2)N1c1ccc(Cl)c(Cl)c1 (configuration not stated)	81.3*
CCn1c(CC(=O)Nc2ccc(C)cc2)nnc1SCC(=O)N1CCN(c2ccccc2)CC1	-3.9
COc1ccccc1N1CCN(C(c2ccc(Cl)cc2)c2nnnn2C(C)(C)C)CC1 (configuration not stated)	-43.4
